# Source: PubChem
# Most compounds without a hit are left out; they make up all but 0.5% or so of the library.
# AddAB inh – less growth of phage-infected E. coli with AddAB; E. coli expressing H. pylori AddAB, absorbance growth; inhibition, % at 11.9 µM; actives 0.29% (n = 330,000); in the data active = inhibition above about 12%
# E coli growth-1 – counter-screen for AddAB inhibitors: E. coli growth inhibition | E. coli V3065 growth, OD600 absorbance, 18 h | inhibition, % at 11.9 µM | actives 0.27% (n = 330,000) | AID 449728;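 active = inhibition above the campaign's mean inhibition across all tested compounds plus 3 SD, cut at about 9.9% in these data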;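 also: uninfected addAB+ strain grown without phage in ampicillin broth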
# phage Ecoli inh – E. coli growth loss with phage present. growth absorbance. inhibition, % at 11.9 µM. actives 0.26% (n = 360,000). AID 651602; in the data active = inhibition above about 11%
# E coli growth-2 – inhibitors of Escherichia coli growth | OD600, 23 h; active compounds read low | OD600 absorbance (no concentration beside the values) | actives 0.21% (n = 330,000) | AID 1053175;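 active = OD600 absorbance below the run mean of sample wells minus 3.6 SD, in any replicate, cut at about 0.56 in these data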
# Tat export inh – blocks Tat-dependent protein export in E. coli | E. coli MC4100 TorA-mCherry Tat export, fluorescence | inhibition, % at 10 µM | actives 0.036% (n = 340,000) | AID 488895;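 active = mean replicate inhibition at least 50% and at least half of replicates individually reaching 50%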;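 also: exported cargo escapes ClpAP degradation while cytoplasmic cargo is degraded and loses fluorescence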
# A number is an active result; . = inactive; ? = inconclusive; / = no result shown; ! = not active in a repeat.
SMILES,AddAB inh,E coli growth-1,phage Ecoli inh,E coli growth-2,Tat export inh
O=C(Nc1nnc(-c2ccco2)o1)c1ccc(Cl)cc1,.,.,.,0.44,.
COc1ccc(NN=C(C(N)=O)C2=NC(C)(C)Cc3ccccc32)cc1,/,/,/,.,/
Cc1ccsc1C=NNC(=O)C(=O)NCC(C)C,/,/,/,.,/
O=C(NN=Cc1ccc([N+](=O)[O-])o1)C1CC1,/,/,/,0.065,/
CCOC(=O)c1ccc(S(=O)(=O)NCCN(CC)CC)cc1,.,.,.,0.44,.
COc1ccc(/C=N\NC(=S)SCN2C(=O)C3CCC(C)(C2=O)C3(C)C)cc1 (configuration not stated),.,11,.,/,.
COCCn1c(SCC(=O)NCc2ccc3c(c2)OCO3)nnc1-c1c[nH]c2ccccc12,.,.,93,.,.
Fc1cccc(C2NN=C(c3ccccc3)S2)c1 (configuration not stated),.,.,.,.,.
Nc1nc(F)nc2c1ncn2C1OC(CO)C(O)C1O (configuration not stated),/,/,/,0.45!,/
Cc1[nH]cnc1C(=O)NN=Cc1ccc([N+](=O)[O-])s1,/,/,/,0.41,/
O=C1C=C(c2ccc(Oc3ccccc3)cc2)CC(c2ccc(F)cc2)C1 (configuration not stated),/,/,/,.,/
O=C(NCCCn1ccnc1)c1ccc(Cl)c(Cl)c1,.,.,.,.,.
Cc1cccnc1Nc1nc(-c2ccccn2)cs1,.,.,.,0.5,.
COc1cc(C)c(Cc2cnc(N)nc2N)cc1OC,100,101,/,/,/
CCCCCC(=O)Nc1cccc(C2=NOC3(C2)CC(C(N)=O)N(C(=O)CC(c2ccccc2)c2ccccc2)C3)c1 (configuration not stated),/,/,/,.,/
N#C/C(=C\c1ccc(Sc2ccccc2)o1)c1nc2ccccc2[nH]1,.,.,.,.,.
C#CCNC(=O)C1=CC(C2CCCCC2)CC(OCCCCO)O1 (configuration not stated),/,/,/,.,/
CC(CC(=O)Nc1ccc(C)cc1C)=NNC(=O)C(C)C,/,/,/,.,/
CC(NC(=O)c1nc[nH]c1C(=O)NCC(=O)OC(C)(C)C)c1ccccc1 (configuration not stated),/,/,/,.,/
Cc1ccc(Nc2c(-c3ccccn3)nc3cc(C)ccn23)cc1,.,.,.,0.4,.
COc1ccc(CNc2ccc3c(c2)nc(C)n3C)cc1OC,.,13,.,.,.
O=C(CNc1ccccc1)NN=Cc1ccc([N+](=O)[O-])o1,/,/,/,0.49,/
Cc1sc2ncnc(N/N=C/c3cccc(O)c3)c2c1C,.,.,.,/,.
CC(C)N=C(N)N=C(N)Nc1ccc(Cl)cc1,.,.,.,.,.
Oc1c(Cl)cc(Cl)cc1CNc1ccccn1,/,/,.,.,.
SMILES,AddAB inh,E coli growth-1,phage Ecoli inh,E coli growth-2,Tat export inh
Nc1nc(SCC(=O)Nc2ncc(C(F)(F)F)cc2Cl)n[nH]1,.,12,.,.,.
CC[n+]1ccc(/C=C/c2ccc(N(C)C)cc2)c2ccccc21,/,/,.,0.35,.
COc1ccc(C=NNC(=S)SCN2C(=O)C3CCC(C)(C2=O)C3(C)C)cc1 (configuration not stated),/,/,/,.,/
CNCCCNC(=O)c1ccc(C=NO)nc1,/,/,/,.,/
CC(=O)Nc1ccc(C=NNC(=O)CCN2CCN(c3ccccc3)CC2)cc1,/,/,/,.,/
O=C(COc1c(Br)cc(Br)c2cccnc12)N1CCCCC1,.,.,.,.,.
O=C(Nc1ccccc1)Nc1cccc(Cl)c1,.,.,.,0.5,.
CCCCCCCCCCCCCCCC[n+]1ccc(C(N)=O)cc1,.,.,.,0.32,51
O=[N+]([O-])c1ccccc1Nc1c2ccccc2nc2ccccc12,.,.,.,.,.
CCCCCCCC(=O)N1CCN(c2cc3c(cc2F)c(=O)c(C(=O)O)cn3CC)CC1,/,/,.,0.097,.
Cc1cc(Nc2ccc(Cl)cc2)nc(NCc2ccccc2)n1,.,.,.,0.408,.
CCOC(=O)CC1c2cc(F)ccc2S(=O)(=O)N1c1ccccc1 (configuration not stated),/,/,/,.,/
O=C(NN=Cc1ccc(-c2cccc(C(F)(F)F)c2)o1)c1ccccc1Br,/,/,/,.,/
O=C(Nc1ccc(Cl)c(Cl)c1)Nc1ccon1,.,.,.,0.54,.
CN(C)c1ccc(/C=C/c2ccc3c4ccccc4ccc3[n+]2-c2ccccc2)cc1,/,/,17,0.24,.
Cc1nnc(NS(=O)(=O)c2ccc(F)cc2)s1,/,/,.,/,.
O=C(CSc1cccc[n+]1[O-])c1cc(Cl)ccc1Cl,.,.,.,0.12,.
c1cc(-c2ccoc2)n2ccnc2c1,/,/,.,/,/
Cc1ccc(S(=O)(=O)N2CCC(C(=O)NNC(=O)c3ccccc3O)CC2)cc1,.,.,.,.,.
CN1CCN(C(=O)C2=C[C@@H](c3ccccc3)C[C@@H](OCc3ccc(CO)cc3)O2)CC1,.,.,.,/,.
Nc1ncncc1-c1ccc([N+](=O)[O-])cc1,.,.,.,0.362,.
S=C(NCC1CCCCC1)Nc1ccc(Oc2ccccc2)cc1,.,.,.,.,.
CCCCCCCCCCCCCCCC[n+]1cccc(C(=O)N(CC)CC)c1,.,.,.,0.43,?
CC(C)[C@H](CN1CCC[C@H]1CN1C(N)=NC[C@@H]1Cc1ccccc1)N1C[C@@H](Cc2ccccc2)N(CCc2ccc(Cl)c(Cl)c2)C1=N,.,.,/,/,.
CCCC(=O)Nc1ccc(C(=O)NN=Cc2ccc([N+](=O)[O-])o2)cc1,/,/,/,.,/
CCC[C@@H](CN1CCC[C@H]1CN1C(N)=NC[C@H]1CC(C)C)N1C[C@@H](Cc2ccccc2)N(CCc2ccc(Cl)c(Cl)c2)C1=N,.,.,.,0.059,.
COc1ccc(S(=O)(=O)N2CCOC2CNC(=O)C(=O)NCCc2ccccc2)cc1OC (configuration not stated),.,.,.,.,.
